Results reported in PubChem BioAssay AID504339 (National Center for Advancing Translational Sciences (NCATS), 2011).
Hit rate of the full screen: of about 390,000 compounds, about 17,000 (4.4%) were called active. Not shown: some 8% with an inconclusive outcome. The call rests on the fitted dose curve; in most records, active means well fitted inhibition curve with a large enough effect; inconclusive means small, poorly fitted or top-dose-only effect; inactive means no such curve, though single readings can be large or run the other way. What follows is part of a selection rich in actives, with near analogues and random picks from the rest.

Target: Lysine-specific demethylase 4A (Homo sapiens) (UniProt O75164)
Assay: qHTS Assay for Inhibitors of JMJD2A-Tudor Domain; further: nearly all actives have a fitted effect of over 50% in size
Details: AlphaScreen JMJD2A-Tudor / H3K4me3 peptide binding; series mostly up to 114 µM
Potency means the concentration at half of the fitted maximal effect.

Sequence of Lysine-specific demethylase 4A (Homo sapiens) (O75164 whole entry, looked up, the tested form may be a part): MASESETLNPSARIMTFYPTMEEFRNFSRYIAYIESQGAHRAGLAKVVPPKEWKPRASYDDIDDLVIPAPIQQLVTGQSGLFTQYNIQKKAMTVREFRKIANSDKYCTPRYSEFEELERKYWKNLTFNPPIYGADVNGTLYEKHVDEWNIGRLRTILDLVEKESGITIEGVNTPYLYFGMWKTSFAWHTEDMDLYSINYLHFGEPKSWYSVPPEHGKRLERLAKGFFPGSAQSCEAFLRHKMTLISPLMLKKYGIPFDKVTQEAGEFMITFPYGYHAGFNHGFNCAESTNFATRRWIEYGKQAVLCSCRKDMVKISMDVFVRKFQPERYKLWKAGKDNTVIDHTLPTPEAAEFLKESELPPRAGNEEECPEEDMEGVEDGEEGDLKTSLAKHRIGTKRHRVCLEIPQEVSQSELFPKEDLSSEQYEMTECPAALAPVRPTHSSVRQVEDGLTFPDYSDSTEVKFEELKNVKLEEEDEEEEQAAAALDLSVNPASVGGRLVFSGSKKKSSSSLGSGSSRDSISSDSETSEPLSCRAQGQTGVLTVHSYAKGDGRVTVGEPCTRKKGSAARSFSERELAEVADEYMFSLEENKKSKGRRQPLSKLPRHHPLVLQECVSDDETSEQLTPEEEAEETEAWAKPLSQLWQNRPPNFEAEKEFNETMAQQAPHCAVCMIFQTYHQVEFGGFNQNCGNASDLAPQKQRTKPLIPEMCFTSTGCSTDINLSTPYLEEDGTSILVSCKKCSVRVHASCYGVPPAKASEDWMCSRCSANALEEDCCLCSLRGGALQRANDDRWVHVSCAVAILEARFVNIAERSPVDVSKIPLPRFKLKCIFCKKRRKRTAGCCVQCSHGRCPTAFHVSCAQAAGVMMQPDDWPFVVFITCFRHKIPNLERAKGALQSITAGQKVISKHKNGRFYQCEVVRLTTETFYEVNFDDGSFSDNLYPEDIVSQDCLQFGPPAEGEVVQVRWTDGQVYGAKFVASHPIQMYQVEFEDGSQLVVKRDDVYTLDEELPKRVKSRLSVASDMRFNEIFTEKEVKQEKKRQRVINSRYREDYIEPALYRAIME

Potency, active:
CCn1c(C)c(C)c2cc(C(=O)NCCc3cc(OC)ccc3OC)ccc21 35.5 µM, O=C(O)c1ccc(Cn2cnc3c(=S)nc[nH]c32)cc1 3.55 µM, CN(C)CCOc1cccc(Br)c1 3.55 µM, CSCCC(C(=O)NC1=NCCS1)N1C(=O)c2ccccc2C1=O (centres undefined) 79.4 µM, CCCc1cc(=S)n2c([nH]c3ccccc32)c1C#N 25.1 µM, COc1ccc(CC(=O)N/N=C(\C)c2ccccn2)cc1 89.1 µM, CCOc1ccc(CN2CCCN(C)CC2)cc1 3.55 µM, c1ccc(-c2nnc3n2NC(c2ccc4c(c2)OCO4)S3)cc1 (centres undefined) 22.4 µM, CCCCC(CC(C)O)c1n[nH]c(=S)n1-c1ccccc1 (centres undefined) 28.2 µM, Nc1ccccc1SC(C[N+](=O)[O-])c1ccccc1 (centres undefined) 6.31 µM, S=C(NCCCc1cnc[nH]1)NCCCN(Cc1ccc(Cl)c(Cl)c1)c1ccc(Br)cn1 44.7 µM, C=CC1=C(C(=O)O)N2C(=O)[C@@H](NC(=O)/C(=N/OCC(=O)O)c3csc(N)n3)[C@H]2SC1 25.1 µM, CC1=C(C)CC2C(=O)N(c3cccc4ccccc34)C(=O)C2C1 (centres undefined) 56.2 µM, Brc1ccccc1C1Nc2cccc3cccc(c23)N1 50.1 µM, Cc1oc(-c2cccc(Cl)c2)[n+]([O-])c1C 79.4 µM, CCC1CCCCN1C(=S)Nc1ccc(S(=O)(=O)Nc2ncccn2)cc1 (centres undefined) 100 µM, Cc1cc(Cl)ccc1OCC(=O)N(Cc1ccc(N(C)C)cc1)C1CCS(=O)(=O)C1 (centres undefined) 50.1 µM, Cc1csc(Nc2ccc(Cl)cc2)[n+]1-c1ccc(Cl)cc1 14.1 µM

Potency, inactive:
CCNS(=O)(=O)c1cc(-c2nnc(Nc3cccc(C(F)(F)F)c3)c3ccccc23)ccc1C, CSCCC(NC(=O)c1ccco1)C(=O)Nc1cc(C)ccn1 (centres undefined), C=C1CCN(Cc2ccc(OC)cc2)S(=O)(=O)c2ccccc21, O=C(Nc1ccccc1)O/N=C1\CCCCC1c1ccc([N+](=O)[O-])cc1[N+](=O)[O-] (centres undefined), COc1ccc(CC(=O)Nc2ccccc2NC(=O)c2ccco2)cc1OC, Cc1cc(C)cc(NC(=O)Cc2csc(C)n2)c1, COc1ccc(CNC(=O)c2ccc3c(O)c(S(=O)(=O)c4ccccc4)c(=O)[nH]c3c2)cc1, CCc1cccc(CC)c1NC(=O)Cn1c(=O)c(-c2cc(C)ccc2NC(C)=O)nc2ccccc21, CCn1c(C)nc2c1C(=O)c1ccccc1C2=O, O=C(Nc1ccc(F)cc1F)c1ccc2c(=O)n3c(nc2c1)CCCCC3, CCOc1cc(CNC(=O)c2sc3ncnc(N(C)C4CCCCC4)c3c2C)ccc1OC, O=C(NC1CCN(Cc2ccccc2)CC1)c1ccc(Cn2c(=O)c3ccccc3n(Cc3cccc(F)c3)c2=O)cc1, Cc1ccccc1CS(=O)(=O)CC1Nc2ccc(C(=O)NCc3ccc(Cl)cc3)cc2NC1=O (centres undefined), CCOc1ccc(S(=O)(=O)Nc2ccc3oc4c(c3c2)CC(C)CC4)cc1 (centres undefined), COc1ccc(CC(=O)Nc2nc3n(n2)C(c2ccccc2)CC(=O)N3)cc1OC (centres undefined), Cc1ccccc1NC(=O)Cn1cc(C(=O)c2cccs2)c2ccccc21, COc1ccccc1CNC(=O)CCCn1c(=O)c2ccccc2n(CC(=O)Nc2ccc(C)cc2Cl)c1=O, COc1ccc(CC(=O)NCC(=O)N/N=C/c2cc(Br)ccc2OC)cc1, CCN(CC(=O)NC1CCS(=O)(=O)C1)c1nc(-c2cccnc2)nc2ccccc12 (centres undefined), Cc1cccc(C(=O)N2CCc3c([nH]c4ccccc34)C2CC(C)C)n1 (centres undefined), Cc1nn(C(C)C(=O)NCCc2ccccc2)c(=O)c2c1sc1ccccc12 (centres undefined), CCc1ccccc1N1C(=O)C2C3CC(=O)C(c4ccccc43)C2C1=O (centres undefined), Fc1ccc(-c2nc(Nc3cccc(Cl)c3)nc3c2COc2ccccc2-3)cc1, COc1ccc(C)cc1N(C)C(=O)c1c(C)oc2ncnc(N3CCOCC3)c12, Cc1cc(NC(=O)C(C)SCC(=O)Nc2ccccc2N2CCCCC2)no1 (centres undefined), CCCCCn1c(CCNC(=O)c2ccc(F)cc2)nc2ccccc21, CCOC(=O)c1ccc(NC(=O)Cn2cc(S(=O)(=O)Cc3ccccc3F)c3ccccc32)cc1, CCCCc1nn2c(=O)cc(COC(=O)c3ccccc3NC(=O)C(C)(C)C)nc2s1, OCc1ccc(OCCCOc2cccc3cccnc23)cc1, CC(C)(C)OC(=O)C1=C(CO)CS[C@@H]2[C@H](NC(=O)Cc3ccccc3)C(=O)N12, Cc1ccc(N(CC(=O)NCc2ccc(Cl)cc2)S(=O)(=O)N(C)C)cc1, CCCN(CCC)CCCNC(=O)Cn1cc2c(n1)-c1c(oc(C(=O)N3CCCC3)c1C)CC2, O=C(NC1CC(=O)N(c2ccc(F)cc2)C1)c1ccc(S(=O)(=O)N2CCCC2)cc1 (centres undefined), COC(=O)c1ccccc1SC1CC(=O)N(c2cccc(C)c2)C1=O (centres undefined), COc1ccc(-c2cc(C(=O)N3CCN(c4ccc(F)cc4)CC3)no2)cc1, COc1ccc(CCNc2nc(-c3ccc(Cl)cc3)cc(C(F)(F)F)n2)cc1OC, Cc1ccc(NC(=O)c2ccc(CSc3ncnc4nc[nH]c34)cc2)c(C)c1, CC1CCN(S(=O)(=O)c2ccc3c(c2)N(CC(=O)NCc2ccccc2Cl)C(=O)CO3)CC1, CCn1c(SCC(=O)Nc2ccc3c(c2)OCCO3)nnc1-c1ccncc1, COc1cc(OC)cc(-c2nnc(SCC(=O)Nc3ccc(C(=O)O)cc3)s2)c1, COc1ccc(-c2c(C)c3ccc(O)c(CN4CCN(C)CC4)c3oc2=O)cc1OC, COc1ccc(C2c3c(oc4ccccc4c3=O)C(=O)N2Cc2ccc3c(c2)OCO3)cc1 (centres undefined), COc1ccc(Cl)cc1NC(=O)CCS(=O)(=O)c1cc2c(cc1C)NC(=O)CO2, CN(Cc1ccccc1)C(=O)c1cn(C)c2ccc(S(=O)(=O)N3CCCCC3)cc2c1=O, CCOc1ccccc1NC(=O)CN1CCCN(Cc2cccc(Cl)c2)S1(=O)=O, COc1cccc(-c2nnc3n(CCc4ccccc4)c(=O)c4ccccc4n23)c1O, CCc1ccc(NC(=O)CSc2nc3c([nH]c4ccccc43)c(=O)n2-c2cccc(OC)c2)cc1, Cn1c(SCC(=O)N2CCCc3ccccc32)ncc(C(=O)Nc2ccc(F)cc2)c1=O, CCOc1ccccc1CNC(=O)Nc1cn(CC(C)C)c(=O)c2ccccc12, COc1cc(/C=N/O)cc(Br)c1OS(=O)(=O)c1ccc(C)cc1, Cc1ccc(CNC(=O)Cn2c(=O)ccc3cc(S(=O)(=O)N4CCCC4)ccc32)cc1, Cc1cc(C(=O)NNC(=S)NC(C)c2ccccc2)cs1 (centres undefined), CN(C)c1nccc(NCc2ccccc2)c1C#N, CCc1nn(CC(=O)N2CCN(c3ccc(Cl)cc3)CC2)c(=O)c2cc3occc3n12, COc1ccccc1CNCc1ccc(C(=O)O)s1, CC(=O)NC(c1cccs1)c1cc(Cl)c2cccnc2c1O (centres undefined), CC1(C)N=C(SCc2ccccc2Cl)c2ccccc2N1, CC1CCN(C(=O)c2ccc3c(c2)NC(=O)CN3)CC1, CCOc1ccccc1NC(=O)Cn1nnc(C(=O)Nc2ccc(C)c(C)c2)c1N, Cc1ccc(N2CCN(C(=O)c3cccs3)CC2)c(C)c1, CCOc1ccc(NC(=O)c2cn(C3CCCCC3)c(=O)c3c2c2ccccc2n3C)cc1, CCC(C)NC(=O)Cn1c(=O)n(-c2ccc(Cl)cc2)c(=O)c2c3c(sc21)CCCC3 (centres undefined), CC1=NNC(=O)C1CCC(=O)N/N=C(\C)c1ccc(Cl)cc1 (centres undefined), Cc1ccc(OCCSc2nc3ccc(NC(=O)COc4ccc(C)cc4)cc3s2)cc1, CCOc1ccc(NC(=O)c2c(NCc3cccc(OC)c3OC)sc3c2CCC3)cc1, Cc1ccc(-n2ccc(=O)c(C(=O)O)n2)cc1, COC(=O)c1ccc(Cn2c(SCC(=O)N(C)c3ccccc3)nc3ccccc32)cc1, COc1ccc(CC(=O)Nc2c(C(N)=O)oc3ccccc23)cc1, COc1ccc(OC)c(-n2nnc(-c3nc(-c4cc(OC)c(OC)c(OC)c4)no3)c2C)c1, O=[N+]([O-])c1cccc(S(=O)(=O)NCc2ccccn2)c1, CCC(=O)N1CCc2cc(Br)cc(S(=O)(=O)CCC(=O)N3CCN(c4ccc(F)cc4)CC3)c21, Cc1cc(Nc2ccc(C(=O)N3CCCCC3)cc2)c2cccc(C)c2n1, CCc1nn(CCCC(=O)NCc2ccccc2OC)c(=O)c2cc3occc3n12, O=C(NCCc1ccc(Cl)cc1)c1ccc2nc(CCc3ccccc3)oc2c1, Cc1cccc(N2CCN(C(=O)CCn3c(=O)c4cccn4c4cccnc43)CC2C)c1 (centres undefined), CCOc1ccc(NC(=O)CCS(=O)(=O)c2cccc3nsnc23)cc1, Cc1oc2ncnc(N3CCOCC3)c2c1C(=O)NCCc1ccccc1, Cc1ccc(-c2cn3cc(C)ccc3n2)cc1, COc1ccc2cc(CNc3ccc(OC)c(OC)c3)c(=O)n(CC(=O)Nc3ccccc3F)c2c1, Cc1cc(C)cc(OCC(=O)Nc2c(C(=O)c3ccccc3)oc3ccccc23)c1, O=C(CCS(=O)(=O)c1cc(Br)cc2c1N(C(=O)C1CC1)CC2)Nc1ccc(Br)cc1F
